Assay outcomes as filed in PubChem.
Shown is part of a subset that was picked to be rich in hits.
TbPYK inhibitor: inhibitors of Trypanosoma brucei pyruvate kinase; Q57TT1; TbPYK enzyme, Kinase-Glo Plus ATP luminescence, 45 min; Potency, µM (titrated, usually from 76.8 µM), inactives show top-dose activity, negative = inhibition, usual class: inhibitors; 410,000 tested, 0.12% active; further: potency means the concentration at half of the fitted maximal effect; on the % scale 0 is the no-effect control and ±100 the full control effect; nearly all actives have a fitted effect of over 50% in size
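Screened from lowest to highest concentration, compounds were pinned into TbPYK/substrate mixtures, and ADP (130 uM final) was added. Plates sat at room temperature for 45 min prior to Kinase-Glo Plus detection by luminescence.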
Shiga toxin inh: inhibitors of Shiga toxin in Vero cells; Vero cells, Shiga toxin protein synthesis inhibition reporter; inhibition, % at 38.7 µM; 290,000 tested, 9.2% active; in the data active means inhibition mostly above about 28%, no sharp cut-off; inactive means mostly below about 43%; further: 0% is about no effect
Sm TGR block: S. mansoni TGR enzyme inhibition; Q962Y6; AID 485364; Potency, µM (highest dose often 114 µM), for inactives: top-dose activity change, negative = inhibition, hits mostly inhibitors; 360,000 tested, 3% active; purified TGR, DTNB reduction, TNB absorbance 405 nm; further: potency means the concentration at half of the fitted maximal effect; on the % scale 0 is the no-effect control and ±100 the full control effect; nearly all actives have a fitted effect of over 60% in size
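TGR 20 nM + NADPH 100 uM (dispensed conc.), cpd preinc 15 min RT; start with NADPH (500 uM addition) then DTNB (15 mM addition). Kinetic TNB absorbance, 405 nm filter. Four-parameter Hill fit across titration.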
FBPA Giardia inh: Giardia lamblia aldolase inhibition. A8B2U2. purified Giardia FBPA. Potency, µM (titrated, usually from 59.6 µM), inactives show top-dose activity, negative = inhibition, usual class: inhibitors. 290,000 tested, 0.71% active; further: potency means the concentration at half of the fitted maximal effect; on the % scale 0 is the no-effect control and ±100 the full control effect; nearly all actives have a fitted effect of over 55% in size
Target sequence (A8B2U2 whole entry, looked up): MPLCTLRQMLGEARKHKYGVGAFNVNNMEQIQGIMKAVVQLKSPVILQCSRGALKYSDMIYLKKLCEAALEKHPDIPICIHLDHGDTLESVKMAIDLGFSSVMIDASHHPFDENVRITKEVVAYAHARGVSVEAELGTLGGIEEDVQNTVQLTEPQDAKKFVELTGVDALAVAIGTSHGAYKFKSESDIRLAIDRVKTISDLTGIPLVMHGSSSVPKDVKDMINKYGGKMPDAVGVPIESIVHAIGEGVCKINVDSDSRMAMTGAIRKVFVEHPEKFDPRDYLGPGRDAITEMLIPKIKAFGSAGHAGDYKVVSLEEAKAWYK
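Giardia FBPA (40 nM reagent) was preincubated 10 min at RT with compound (up to 57.5 uM final), then substrate plus GAPDH/TPI/NAD/arsenate coupling system with diaphorase/resazurin was added; resorufin fluorescence (525/598 nm) was read after 20 min.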
CHX counter: affects cycloheximide protein synthesis inhibition readout, counter-screen | cell reporter, cycloheximide protein synthesis inhibition counterscreen | max response, % | 300,000 tested, 12% active; in the data active means max response mostly above about 13%, no sharp cut-off; inactive means mostly below about 14%; further: read at 38.3 µM for the half of the compounds with a filed dose; 0% is about no effect
LmPK inh: blocks Leishmania mexicana pyruvate kinase activity; Q27686; purified LmPK, Kinase-Glo ATP luminescence, 1 h; 290,000 tested, 0.37% active; Potency, µM (doses to about 57.5 µM), for inactives: top-dose activity change, negative = inhibition, usual class: inhibitors; further: potency means the concentration at half of the fitted maximal effect; on the % scale 0 is the no-effect control and ±100 the full control effect
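Kinase-Glo luminescence read after 1 h RT reaction of 0.1 nM LmPK with 0.5 mM PEP and 0.1 mM ADP. Activity scaled between uninhibited and enzyme-free controls.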
An asterisk follows results filed as active; ? = inconclusive; / = not tested or not shown; [ ] = remark or other dose. Unless noted, the call rests on the fitted dose curve; in most records, active means well fitted curve in the direction sought with a large enough effect; inconclusive means small, poorly fitted or top-dose-only effect, or another doubt; inactive means no such curve, though single readings can be large; an effect the other way counts as inactive or inconclusive.

SMILES | TbPYK inhibitor | Shiga toxin inh | Sm TGR block | FBPA Giardia inh | CHX counter | LmPK inh
Cc1nnc(SCC(=O)N/N=C/c2ccc(-c3ccc(C)c(Cl)c3)o2)s1 | -10% | 40 | -34% | -5% | 17* | -1%
Cc1ccc(NC(=S)N2CCN(c3ccccn3)CC2)c(C)c1 | 1% | 0 | 1% | 0% | 4 | -4%
c1cc(C2CCN(Cc3nc(-c4ccc5c(c4)OCO5)no3)CC2)ccn1 | 0% | -12 | -10% | -17% | -2 | 7%
CCC1CCCCN1CC(=O)c1c(C)[nH]c2cc(C)ccc12 (stereo not drawn) | 5% | -5 | 45µM* | ? | 8 | 1%
O=C1NC(c2ccccc2)=N/C1=C/c1ccco1 | -5% | 72* | 50µM* | ? | 39* | ?
c1ccc(Cn2c(-c3ccco3)nc3nc4ccccc4nc32)cc1 | 8% | 60 | ? | -13% | 28* | ?
CC1(C)CCN2CCC(C)(C)c3c(O)ccc1c32 | -13% | -4 | 2.8µM* | ? | 0 | ?
C/C(=N\OCC(=O)NC12CC3CC(CC(C3)C1)C2)c1cc2ccccc2o1 | 5% | 6 | -13% | 5% | 18* | 3%
N#Cc1cnn(-c2nc(SCc3ccccc3)nc3sc4c(c23)CCCC4)c1N | 5% | -13 | -22% | -3% | -2 | 15%
Nc1nnc(-c2cccc(F)c2)s1 | 3% | 26 | -23% | -1% | -2 | -4%
CCn1c(CN2CCC(C)CC2)nc2cc(NC(=O)COc3ccc(Cl)c(C)c3)ccc21 | 4% | / | -16% | / | / | /
Cc1ccc2c(c1)sc(=NC(=O)C1CC1)n2C | 1% | 89* | 0% | -4% | 45* | -5%
CC(=O)C1=C(O)C(=O)N(c2ccccn2)C1c1ccc(C)cc1 (stereo not drawn) | -14% | 15 | 0% | -6% | 12 | 0%
CCCC1OC(c2cc3c(cc2Cl)OCO3)OCC1CC (stereo not drawn) | 6% | / | / | / | / | /
CCOC(=O)CNC(=O)CNC(=O)c1ccc(OC(C)C)cc1 | -1% | 37 | 7% | 5% | 24* | 0%
Cc1ccc(C)n1-c1nnc(N2CCCC(C(=O)NCc3ccccc3)C2)s1 (stereo not drawn) | 0% | / | ? | / | / | /
CN(C)c1ccc(/C=C/c2cc[n+]([O-])cc2)cc1 | / | 172* | -2% | -9% | 42* | -1%
CC(C)C[C@@H](CC(=O)N[C@@H](CCC(=O)O)CC(=O)O)NC(=O)[C@@H]1CNCC[C@H]1NC(=O)C[C@@H](NC(=O)C[C@H](Cc1c[nH]c2ccccc12)NC(=O)[C@@H]1CNCC[C@H]1N)C(C)C | / | / | / | -22% | / | /
Cc1ccc(S(=O)(=O)Nc2ncnc3sc(C)c(C)c23)cc1 | -5% | / | -7% | / | / | /
CCC(=O)Nc1ccc(Cl)c(NC(=S)NC(=O)c2ccco2)c1 | -3% | -4 | ? | ? | 19 | -5%
O=C(NCc1ccc2c(c1)OCO2)c1cccs1 | -10% | -5 | -31% | -2% | -5 | 1%
Cc1ccc(CNC(=O)C(=O)NCC2OCCN2S(=O)(=O)c2ccc(Cl)cc2)cc1 (stereo not drawn) | -5% | / | / | / | / | /
CC(NC(=O)c1ccccc1Cl)C(=O)N1CCN(Cc2ccc3c(c2)OCO3)CC1 (stereo not drawn) | 2% | / | 14µM* | / | / | /
COC(=O)c1ccc(NC(=S)N2CCCC2)cc1 | 1% | 26 | ? | 1% | 8 | 4%
CCC1(C)Cc2c(sc3nc(SCC(=O)O)[nH]c(=O)c23)CO1 (stereo not drawn) | ? | 11 | 7% | 3% | -4 | 18µM*
SMILES | TbPYK inhibitor | Shiga toxin inh | Sm TGR block | FBPA Giardia inh | CHX counter | LmPK inh
Nc1c(C(=O)NCCN2CCOCC2)c2nc3ccccc3nc2n1Cc1ccco1 | -2% | -2 | ? | -12% | -3 | -1%
COc1cc(C(=O)c2cc3c(cc2C)OCO3)cc(OC)c1OC | -1% | / | / | / | / | /
Cn1ccnc1SCC(=O)c1ccc(OC(F)F)cc1 | 11% | 78* | -12% | -10% | 33* | -7%
C/C(CC(=O)Nc1ccc(N(C)C)cc1)=N\NC(=O)c1ccccc1O | -2% | / | 45µM* | -23% | 16* | 6%
CSc1cccc(NC(=O)c2cc3c(COC(C)=O)cnc(C)c3oc2=O)c1 | -1% | / | 0% | / | / | /
O=c1nc2onnc2c(C=NO)[nH]1 | -5% | / | / | / | / | /
Cc1[nH]c2ccccc2c1C(c1ccncc1)N1CCC(C)CC1 (stereo not drawn) | -8% | 18 | 2.5µM* | 6% | 4 | -6%
COc1ccc(CCN(C)C(=O)c2ccc(COc3ccccc3)o2)cc1OC | 9% | -12 | -19% | / | 3 | -6%
O=C(c1cccc(F)c1)N1CCC[C@@]2(CCN(c3ccccc3)C2)C1 | -2% | / | / | -14% | / | /
O=C(Nc1ccc(Br)cc1)c1cnc[nH]1 | 6% | 64* | -9% | 2% | 39* | -2%
CCn1c2ccccc2c2cc(/C=C(/C#N)C(N)=S)ccc21 | 5% | / | / | / | / | /
Cc1ccc(C(=O)/C=C/Nc2ccccc2C(N)=O)o1 | -6% | 83* | ? | -12% | 54* | -27%
CCC(=O)Nc1ccc(C(=O)CN2CCC(C)CC2)cc1 | / | -7 | 32µM* | -14% | 6 | 13%
CCc1ccc(NC(=O)Cn2c(=O)n(Cc3ccc(C)cc3)c(=O)c3cccnc32)cc1 | 1% | / | 3% | / | / | /
COC(=O)c1ccc(CSc2nccn2C)cc1 | -4% | 65* | -5% | ? | 52* | -5%
CCSc1nc(-c2ccc(OC)cc2)n(-c2nc3ccccc3s2)n1 | -9% | 12 | -8% | -3% | 17* | 1%
O=C(O)C1(C(=O)O)CCCC1 | 2% | / | / | / | / | /
Oc1ccc([C@H]2CNCc3c2ccc(O)c3O)cc1O | 3.2µM* | / | / | / | / | /
O=C1NC(c2ccccc2Br)=N/C1=C\c1ccco1 | -3% | 125* | 40µM* | -22% | 48* | ?
N#Cc1c(NC(=O)CSC2=NCCS2)sc2c1CCCC2 | -11% | -5 | 0% | -2% | -4 | 0%
S=c1[nH]cc(-c2ccccc2)n1-c1ccccc1 | ? | -3 | -14% | -5% | 0 | 3.2µM*
Cc1ccc(NC(=O)Nc2cccc(C)n2)cc1 | 0% | 103* | 6% | 7% | 49* | 7%
CN(C)S(=O)(=O)c1cccc(CNCC2COc3ccccc3O2)c1 (stereo not drawn) | -6% | -3 | 12% | ? | -1 | -3%
CCOc1ccc(S(=O)(=O)N/N=C(\C)Cc2ccc(OC)cc2)cc1 | 4% | 15 | 32µM* | 1% | 7 | 4%
